Laboratory results taken from ChEMBL document CHEMBL3988442, “University of Dundee, Small-Polar-MMV Screening Library” (2021).
Screen size: about 48,000 compounds; about 13,000 (27%) showed an effect of 50% or more. Some of the results follow.

The molecules below were run on Wolbachia pipientis (assay: Anti-Wolbachia Cell-Based Screen). Conditions: 5 µM.
Format: functional
Design: scale not given: in the data most compounds retested in dose-response had high values

| SMILES | Percent Effect |
| --- | --- |
| O=C(CN1CC(c2nc(Cc3ccccc3)no2)C1)NCC1CCCO1.O=C(O)C(=O)O (stereo unspecified) | 1.544% |
| CN(C)CCn1c(=O)oc2ccc(NC(=O)CC(C)(C)C)cc21 | 14.89% |
| O=c1c(CN2CCOCC2)coc(O)c1CN1CCOCC1 | 110.9% |
| Cc1nc(CN2CCC3(CCCN(Cc4cnn(C)c4)C3)C2=O)cs1.O=C(O)C(F)(F)F.O=C(O)C(F)(F)F (stereo unspecified) | 12.7% |
| COCCC1CCCCN1Cc1nc(Cc2cccc(F)c2)no1 (stereo unspecified) | 4.701% |
| Cc1cc(CNC(=O)Nc2cccc(COCCOC(C)C)c2)no1 | 4.138% |
| N#Cc1cccnc1N1CCN(C(=O)CCC(=O)c2cccs2)CC1 | 2.306% |
| Cc1cc(-c2nnn(CCC(N)=O)n2)ccc1F | -8.55% |
| CCc1noc(CN(C)C2CCN(c3sccc3C#N)C2=O)n1 (stereo unspecified) | 0.9243% |
| Cc1ccc2c(n1)N(CCn1cccn1)CCN(CC1CC1)C2.O=C(O)C(F)(F)F.O=C(O)C(F)(F)F | 102.9% |
| Cc1ccc(C(C)NCCc2nccn2Cc2ccccc2)o1 (stereo unspecified) | -3.119% |
| CCc1ccc(CN(C)Cc2nc(COc3ccccc3)no2)nc1 | 78.29% |
| CN1CC(C(=O)NCCc2ccc(F)c(Br)c2)CC1=O (stereo unspecified) | 95.91% |
| COc1ccc(CN2CCC3(CC2)NC(=O)CC3c2ccncc2)cc1.O=C(O)C(F)(F)F.O=C(O)C(F)(F)F (stereo unspecified) | 4.952% |
| O=C(NCCNc1cnccn1)C1CCN(C(=O)N2CCCC2)CC1 | 14.69% |
| CN1CCOC(C(=O)Nc2nc(-c3ccccc3F)n[nH]2)C1 (stereo unspecified) | -6.828% |
| CN(C)C[C@@H]1OC[C@H]2CN(Cc3ccoc3)CC[C@H]21.O=C(O)C(F)(F)F.O=C(O)C(F)(F)F | 10.46% |
| CC(C)NC(=O)N1CCC(c2nnc3ccc(C(=O)N(C)C)cn23)C1 (stereo unspecified) | 2.89% |
| Fc1ccc(-c2nc(CN3CCOC(Cn4cccn4)C3)co2)cc1 (stereo unspecified) | 92.05% |
| CCOC(=O)c1cccc(N2CCCC3(CCC(=O)N(C4CC4)C3)C2)n1 (stereo unspecified) | 78.13% |
| COCC1CN(C(=O)COc2ccccc2)Cc2ncn(C)c21.O=C(O)C(F)(F)F (stereo unspecified) | -7.331% |
| COCCN1CCC1c1cc(N)nc(C)n1 (stereo unspecified) | 66.06% |
| Fc1cccc(N2CCCC3(CN(Cc4ccco4)CCO3)C2)c1.O=C(O)C(F)(F)F.O=C(O)C(F)(F)F (stereo unspecified) | -7.933% |
| CCN(CCc1nccs1)C(=O)c1sccc1C | -15.07% |
| CC1(Cc2ccc(F)cc2)Cc2cc(C(=O)NCCO)ccc2O1 (stereo unspecified) | 96.1% |
| CC(C)Cn1nc2ccc(S(=O)(=O)N3CCC(C)CC3)cn2c1=O | 132.8% |
